Each structure is given as a SMILES string. The whole screen tested about 310,000 compounds, of which about 14,000 (4.5%) showed an effect of 50% or more. Effects have a minus sign here. The entries come from a sample that favours strong results as a whole.

The text below walks through data of paper PMC4336329 (PLoS ONE, 2015).
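Further: peak tail current of the secondary pulse compared with the same well before compound.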

Chain of human ether-à-go-go-related gene (hERG) potassium channel (Q12809 whole entry, looked up): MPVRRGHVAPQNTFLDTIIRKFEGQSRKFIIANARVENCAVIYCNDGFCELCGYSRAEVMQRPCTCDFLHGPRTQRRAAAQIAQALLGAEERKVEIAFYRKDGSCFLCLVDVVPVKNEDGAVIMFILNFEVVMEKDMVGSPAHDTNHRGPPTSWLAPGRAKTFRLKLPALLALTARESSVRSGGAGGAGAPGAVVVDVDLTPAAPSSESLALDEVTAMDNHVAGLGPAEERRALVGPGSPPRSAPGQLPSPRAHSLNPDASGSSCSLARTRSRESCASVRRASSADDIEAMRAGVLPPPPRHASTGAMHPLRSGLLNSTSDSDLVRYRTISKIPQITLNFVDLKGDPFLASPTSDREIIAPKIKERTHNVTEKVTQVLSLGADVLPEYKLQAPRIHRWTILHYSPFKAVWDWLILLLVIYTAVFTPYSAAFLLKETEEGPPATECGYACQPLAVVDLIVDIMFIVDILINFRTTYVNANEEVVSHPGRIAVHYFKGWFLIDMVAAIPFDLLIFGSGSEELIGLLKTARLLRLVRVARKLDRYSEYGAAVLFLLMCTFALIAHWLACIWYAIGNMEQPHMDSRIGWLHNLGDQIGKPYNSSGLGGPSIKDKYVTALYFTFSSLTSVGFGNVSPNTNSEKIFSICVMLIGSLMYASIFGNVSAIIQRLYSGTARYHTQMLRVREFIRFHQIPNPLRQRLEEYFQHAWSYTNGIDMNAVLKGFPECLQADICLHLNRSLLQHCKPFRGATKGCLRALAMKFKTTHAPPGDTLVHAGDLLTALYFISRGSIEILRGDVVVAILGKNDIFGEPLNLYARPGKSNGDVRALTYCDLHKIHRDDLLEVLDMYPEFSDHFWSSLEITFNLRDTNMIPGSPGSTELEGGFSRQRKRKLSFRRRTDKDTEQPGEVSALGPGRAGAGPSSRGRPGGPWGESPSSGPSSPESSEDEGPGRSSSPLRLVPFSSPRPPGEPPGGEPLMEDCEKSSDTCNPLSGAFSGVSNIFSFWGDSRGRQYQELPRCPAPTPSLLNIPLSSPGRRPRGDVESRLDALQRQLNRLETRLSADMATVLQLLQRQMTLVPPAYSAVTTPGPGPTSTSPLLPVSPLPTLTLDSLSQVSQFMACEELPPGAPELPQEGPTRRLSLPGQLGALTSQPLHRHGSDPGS

The assay addresses human ether-à-go-go-related gene (hERG) potassium channel (human, UniProt Q12809). Description: primary screen, population patch clamp on CHO cells stably expressing hERG; higher = less effect of the substance.
Turning to `O=C(N/N=C/c1c[nH]c2ccc(Br)cc12)C1CC1`, the “hERG current change (%, negative = inhibition) at 10uM” value was 4.6%. For the compound `CC1(C)CC(=O)c2ccc(OCc3ccc([N+](=O)[O-])cc3)cc2O1`, the “hERG current change (%, negative = inhibition) at 10uM” value is -57.7%.

`CC(=O)Nc1ccc(NC2=CC(=O)c3ccccc3C2=O)cc1`: the “hERG current change (%, negative = inhibition) at 10uM” value was 11.6%. Turning to `CCOc1ncccc1C(=O)NNC(=O)c1cccc(S(=O)(=O)Nc2ccc(OC)cc2)c1`, the “hERG current change (%, negative = inhibition) at 10uM” value came out at 6.87%. As to `Cc1ccc(S(=O)(=O)N2CCN(C)CC2)c2nsnc12`, the “hERG current change (%, negative = inhibition) at 10uM” value is recorded as 24.1%. The value for `CC(OC(=O)c1cccs1)C(=O)NC1CCCCC1C` (stereo not shown) was -66.7%. The value for `O=C(O)c1cccc(N2C(=O)c3ccc(Oc4ccc(Cl)cc4)cc3C2=O)c1` was 12.8%; that for `Cc1cccc(N2CCN(C(=O)c3cc(S(=O)(=O)N(C)C)ccc3N3CCCC3)CC2)c1C` was -12.3%. For `COc1cc2c(cc1NC(=O)/C=C/c1ccccc1)oc1ccccc12`, the “hERG current change (%, negative = inhibition) at 10uM” value is given as 18.8%. Turning to `CCn1c(=O)cc(OCC(=O)O)c2ccccc21`, the “hERG current change (%, negative = inhibition) at 10uM” value was 10.6%. The result for `O=C1/C(=C2\C(=O)N(Cc3ccc(F)cc3)c3ccccc32)SC(=S)N1CCS(=O)(=O)O` reads 4.31%; that for `Cl.O=C(CCN1CCOCC1)c1ccccc1`, 3.53%.

For the compound `COc1ccc(-c2sc(NC(=O)c3ccc(C)cc3)nc2-c2ccc([N+](=O)[O-])cc2)cc1`, the “hERG current change (%, negative = inhibition) at 10uM” value is 9.66%.

For the compound `CCN(CC)S(=O)(=O)c1ccc(Cl)c(NC(=O)COc2ccc3c(C)cc(=O)oc3c2)c1`, the “hERG current change (%, negative = inhibition) at 10uM” value is recorded as 7.69%.

On to `CCN1C(=O)C(CC(=O)Nc2ccc(OC)cc2)N(CCN2CCOCC2)C1=S` (stereo not shown), for which the “hERG current change (%, negative = inhibition) at 10uM” value is -4.13%. Regarding `Cc1cccc(Cn2cccc2/C=C2/C(=N)N3C=CSC3=NC2=O)c1`, the “hERG current change (%, negative = inhibition) at 10uM” value is -1.72%. Regarding `CC(NC(=O)OCc1ccccc1)c1ccccc1` (stereo not shown), the “hERG current change (%, negative = inhibition) at 10uM” value was -22.9%. The result for `O=c1c2ccccc2nc(-c2ccccc2)n1CCCN1CCOCC1` reads -20.4%; that for `Cc1ccccc1Nc1nc(N)nc(CCl)n1`, 10.5%. For `Cc1cccc(-n2c(SCC(=O)Nc3ccc4c(c3)OCO4)nnc2-c2ccoc2C)c1`, the “hERG current change (%, negative = inhibition) at 10uM” value is -0.162%. For `COc1ccc(Cl)cc1NC(=O)C(C)N1CCN(c2ccccn2)CC1` (stereo not shown), the “hERG current change (%, negative = inhibition) at 10uM” value turned out to be -18.3%. The value for `CCOc1ccc(OCCOCCN2CCOCC2)cc1.O=C(O)C(=O)O` was 0.827%; that for `CCN1C(=O)[C@H]2[C@@H](c3ccc(C)cc3)N3C(=O)N(c4cccc(F)c4)C(=O)[C@@]3(C)[C@H]2C1=O` was 3.13%. With `CN1/C(=C\C(=S)NC(=O)c2ccccc2Cl)C(C)(C)c2ccccc21`, the “hERG current change (%, negative = inhibition) at 10uM” value is 23.6%. On to `CCNc1nc2c(c(=O)n(C)c(=O)n2C)n1Cc1ccc(Cl)cc1`, for which the “hERG current change (%, negative = inhibition) at 10uM” value stood at -7.07%. The value for `CCOc1ccc(-n2c(SCc3nc(-c4cccs4)no3)nnc2-c2ccncc2)cc1` was -59.7%; that for `CC(OCC(O)CN(C)CCOc1ccccc1)c1ccc(Cl)cc1` (stereo not shown) was -43.5%; that for `Cc1cc(S(=O)(=O)N2CCC(NC(=O)C34CC5CC(CC(C5)C3)C4)CC2)ccc1-n1cnnn1` was -15.2%. For the compound `O=C(c1ccc2c3c(cccc13)CC2)C1CCCN(Cc2cccnc2)C1` (stereo not shown), the “hERG current change (%, negative = inhibition) at 10uM” value is -63.4%. `COc1ccc(C2=NN(C(=O)CN3CCCCC3)C(c3ccc(C)cc3)C2)cc1` (stereo not shown): the “hERG current change (%, negative = inhibition) at 10uM” value was -54.9%. Turning to `CCOC(=O)N1CCN(c2nc(-c3ccccc3)c3ccccc3n2)CC1`, the “hERG current change (%, negative = inhibition) at 10uM” value stood at 5.1%.

Take `O=C(CN1CCN(C(=O)c2ccco2)CC1)Nc1cc(C(F)(F)F)ccc1Cl`: the “hERG current change (%, negative = inhibition) at 10uM” value was -63.6%.

`COc1ccccc1N(C)C(=O)c1cc(S(=O)(=O)N2CCCC2)cn1C`: the “hERG current change (%, negative = inhibition) at 10uM” value was -3.55%. Turning to `O=C(O)c1ccccc1SSc1ccccc1C(=O)O`, the “hERG current change (%, negative = inhibition) at 10uM” value was 25.5%. The result for `CCC1CCCCN1CCCNC(=O)c1ccc(CS(=O)(=O)c2ccccc2OC)o1` (stereo not shown) reads 6.46%; that for `Cl.Clc1c(OCCCn2ccnc2)ccc2ccccc12`, -31.9%; that for `CC(COc1ccccc1)N1CCC(CO)(CCc2ccccc2)CC1` (stereo not shown), -80.3%. Consider `CNC(=S)NNC(=O)c1cc(C(C)(C)C)nn1Cc1ccc(F)cc1`, for which the “hERG current change (%, negative = inhibition) at 10uM” value was determined as 14.6%. Take `CN1CCN(S(=O)(=O)c2cccc(C(=O)N(Cc3ccccc3)c3ccccc3)c2)CC1`: the “hERG current change (%, negative = inhibition) at 10uM” value is given as -19.9%. On to `CCOc1ccccc1NC(=O)c1sc2nc(C)nc(N3CCOCC3)c2c1C`, for which the “hERG current change (%, negative = inhibition) at 10uM” value is reported as -14.4%. The result for `CCN(CCCNC(=O)C1CCC(=O)N1C1CCCC1)c1cccc(C)c1` (stereo not shown) reads -2.31%; that for `CCOC(=O)N1CCN(C(=O)c2ccc3c(c2)NC(=O)C(N2CCOCC2)S3)CC1` (stereo not shown), -4.6%. With `Cc1cc(N2CCN(c3ccc(C(F)(F)F)cc3[N+](=O)[O-])CC2)c2ccccc2n1`, the “hERG current change (%, negative = inhibition) at 10uM” value was -88.9%. The value for `CCn1c(=O)n(CC)c2cc(NS(=O)(=O)c3ccccc3)ccc21` was -68.7%; that for `COC(=O)c1ccc(NC(=O)C2CCCN(S(=O)(=O)c3cnc[nH]3)C2)cc1` (stereo not shown) was 3.35%; that for `Cc1ccccc1N1CCN(C2CCCN(C(=O)c3ocnc3C)C2)CC1` (stereo not shown) was -16.9%. `O=C(Nc1c(C(=O)N2CCOCC2)oc2ccccc12)c1cccc([N+](=O)[O-])c1`: the “hERG current change (%, negative = inhibition) at 10uM” value was -20.2%. Turning to `Cc1ccc2cc3c(nc2c1)N(c1ccccc1)CC3`, the “hERG current change (%, negative = inhibition) at 10uM” value is reported as 2.24%.

As to `O=C(CSCC(=O)N1CCOCC1)Nc1nc(-c2ccccc2)cs1`, the “hERG current change (%, negative = inhibition) at 10uM” value was -14.8%. The result for `Cc1noc(C)c1CSCC(=O)Nc1cc(S(C)(=O)=O)ccc1Cl` reads 0.564%; that for `Cn1c(=O)n(Cc2ccccc2)c(=O)c2c1nc1n2CCCN1CCc1ccccc1`, -26%; that for `CC(C)NC(=S)N/N=C1\CCCCc2ccccc21`, -21.1%. For `CCCCCc1nc2c(c3c1CCCC3)CCCC2`, the “hERG current change (%, negative = inhibition) at 10uM” value is listed as -71.7%. On to `O=C(COC(=O)c1cccs1)Nc1ccc(F)c(F)c1`, for which the “hERG current change (%, negative = inhibition) at 10uM” value is 12.2%. Consider `COC(=O)c1c(NC(=O)C2CCCO2)sc2c1CCC2` (stereo not shown), for which the “hERG current change (%, negative = inhibition) at 10uM” value is listed as -3.4%. As to `O=C(NCc1ccccc1)c1cc2ccccc2o1`, the “hERG current change (%, negative = inhibition) at 10uM” value is reported as -4.68%. For the compound `Cn1c(=O)c2c(SCC(=O)NCc3ccco3)nc(CC(C)(C)C)nc2n(C)c1=O`, the “hERG current change (%, negative = inhibition) at 10uM” value was -57.4%.

For the compound `CCCNC(=O)c1cccc(Cn2nc(C)c(Br)c2C)c1`, the “hERG current change (%, negative = inhibition) at 10uM” value is given as -6.12%. On to `CCN(c1ccccc1)S(=O)(=O)c1ccc(C(=O)NCC2(N(C)C)CCCCC2)cc1`, for which the “hERG current change (%, negative = inhibition) at 10uM” value is reported as -57.8%. For the compound `CCN(CC)CCCNC(=O)c1oc2ccc3c(c2c1C)C(O)CC(C)(C)O3` (stereo not shown), the “hERG current change (%, negative = inhibition) at 10uM” value is given as -4.08%. Take `COc1ccc(CNC(=O)c2c(C)cc(=O)oc2C)cc1`: the “hERG current change (%, negative = inhibition) at 10uM” value is -26.8%.
